Compound activity: PubChem, several laboratories
CHT allo act: allosterically activates the human high affinity choline transporter | CHT-expressing cells, membrane potential dye, choline EC20; hits give high values; LV-AA mutant CHT in HEK293 cells | AID 488977 | 0.49% of 310,000 active | B-score at 10 µM;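 active = initial fluorescence not abnormally high and integrated response B-score, plate-corrected, over 3 SD above library mean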
Target sequence (Q9GZV3 whole entry, looked up): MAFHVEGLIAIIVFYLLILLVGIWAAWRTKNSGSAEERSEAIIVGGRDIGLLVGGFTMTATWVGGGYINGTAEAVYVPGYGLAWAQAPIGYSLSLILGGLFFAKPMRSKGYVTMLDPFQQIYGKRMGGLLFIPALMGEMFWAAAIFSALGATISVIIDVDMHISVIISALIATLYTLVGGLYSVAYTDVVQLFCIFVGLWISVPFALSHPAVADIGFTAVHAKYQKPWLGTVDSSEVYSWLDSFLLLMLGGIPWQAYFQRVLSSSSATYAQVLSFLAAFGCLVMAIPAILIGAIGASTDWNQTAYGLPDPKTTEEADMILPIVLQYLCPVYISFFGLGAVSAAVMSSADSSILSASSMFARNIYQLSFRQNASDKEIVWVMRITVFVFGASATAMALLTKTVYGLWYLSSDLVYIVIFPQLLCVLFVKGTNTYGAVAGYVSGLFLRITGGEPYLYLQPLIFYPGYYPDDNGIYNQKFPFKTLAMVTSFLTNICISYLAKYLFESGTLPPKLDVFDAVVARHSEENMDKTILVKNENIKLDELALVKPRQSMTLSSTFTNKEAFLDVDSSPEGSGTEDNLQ
CHT block: human CHT choline transport inhibition | CHT-expressing cells, membrane potential dye, choline response; hits give low values | B-score at 10 µM | 0.86% of 310,000 active;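 active = B-score over 3 SD under the library average, and starting fluorescence ratio not unusually high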;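 also: choline stimulus applied at its EC90 after an EC20 pre-addition; B-score computed on integrated fluorescence ratio after choline addition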
MEKK2wt PB1 HTS: raises or lowers MEK5 binding to wildtype human MEKK2 PB1 domain. Q9Y2U5. AID 1531. bead flow cytometry, Alexa488-MEK5 binding to MEKK2 WT; actives lie on both sides. 1.1% of 290,000 active. binding response (% of control), % at 10 µM; in the data active = binding response below about 67% or above about 130%
MEKK2 mut-MEK5: signal of MEK5 binding to mutant human MEKK2 PB1 domain; bead flow cytometry, Alexa488-MEK5 binding to MEKK2 mutant; percent response, % at 10 µM; 0.35% of 290,000 active; AID 1530; in the data active = percent response above about 24%, passing the limit was not always enough
Mot1-301 SUMO: blocks SUMOylation pathway, rescuing yeast Mot1-301 growth; S. cerevisiae Mot1-301 growth rescue, ATP luminescence, 38.5C; percent above DMSO median, 100 means doubled; growth rescue, % at 18.8 µM; 1% of 320,000 active;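 active = every valid replicate shows activation above 250% relative to neutral control wells; inactive = the rest, any valid replicate at or below 250%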;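 also: OY570 slx delta 5 strain wells were the positive control but not used for scaling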
MEKK3 PB1 HTS: modulators (inhibitors or enhancers) of MEK5 binding to human MEKK3 PB1 domain; Q99759; bead-based flow cytometry, Alexa488-MEK5 binding to MEKK3; actives lie on both sides; 0 = blocked by unlabeled MEK5, 100 = vehicle; binding response (% of control), % at 10 µM; 1.4% of 290,000 active; AID 1529;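 active = binding response more than 3 SD above or below the average of its plate-row segment, actives on both sides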;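 also: Alexa488 bead fluorescence after subtracting the streptavidin-only scavenger bead signal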
Mot1 SUMO dose: yeast SUMO pathway inhibition in dose response. shares compounds with Mot1-301 SUMO. S. cerevisiae Mot1-301 galactose growth, ATP luminescence, 24 h; -100 = growth of slx-deleted rescue strain. growth activity, percent, % at 42 µM. 2,300 tested, under 10 active;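 active = Signal drops as the depositor expects, and the fitted half-maximal dose is no more than ten times the top valid tested dose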;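 also: more negative values mean stronger growth rescue toward the control strain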
* = called active by the depositor; [ ] = remark or other dose. In the library only some 4.1% were active in any assay of this set; here they are far more common.

Screening Cc1cc(NC(=O)c2cccnc2)ccc1Br returned CHT allo act inactive, CHT block inactive, MEKK2wt PB1 HTS 105, MEKK2 mut-MEK5 2, Mot1-301 SUMO -5 and MEKK3 PB1 HTS 107.
Screening CCCCN(C)C(=O)C1CCN(Cc2cccc(OCc3ccccc3)c2)CC1 returned CHT allo act inactive, CHT block inactive, MEKK2wt PB1 HTS 107, MEKK2 mut-MEK5 15, Mot1-301 SUMO -2 and MEKK3 PB1 HTS 104.
For Oc1c(Br)cc(Br)cc1CNc1cccc2cccnc12 the results were CHT allo act inactive, CHT block inactive, MEKK2wt PB1 HTS 99, MEKK2 mut-MEK5 -1, Mot1-301 SUMO 2 and MEKK3 PB1 HTS 104.
For COc1ccc(NC(=O)CC(C)C)c(OC)c1 the results were CHT allo act inactive, CHT block inactive, MEKK2wt PB1 HTS 103, MEKK2 mut-MEK5 4, Mot1-301 SUMO 789*, MEKK3 PB1 HTS 105 and Mot1 SUMO dose 0.
For COc1ccc2nc(NC(=O)c3cc(S(=O)(=O)N4CCOCC4)ccc3C)sc2c1 the results were CHT allo act inactive, CHT block inactive, MEKK2wt PB1 HTS 102, MEKK2 mut-MEK5 1, Mot1-301 SUMO 529*, MEKK3 PB1 HTS 103 and Mot1 SUMO dose 0.
For COc1cc2c(cc1OC)C(c1ccc(Br)cc1)NC(=O)C2 (stereo not drawn) the results were CHT allo act inactive, CHT block inactive, MEKK2wt PB1 HTS 103, MEKK2 mut-MEK5 2, Mot1-301 SUMO 4 and MEKK3 PB1 HTS 103.
For Cc1ccccc1C(=O)Nc1ccc(C(=O)N/N=C/c2ccc(F)cc2)cc1 the results were CHT allo act inactive, CHT block inactive, MEKK2wt PB1 HTS 95, MEKK2 mut-MEK5 -2, Mot1-301 SUMO 245 and MEKK3 PB1 HTS 94.
Screening CC(C)c1ccccc1NC(=O)CNC(C)c1ccc(F)cc1 (stereo not drawn) returned CHT allo act inactive, CHT block inactive, MEKK2wt PB1 HTS 99, MEKK2 mut-MEK5 -2, Mot1-301 SUMO 1 and MEKK3 PB1 HTS 104.
`CCN(CC)CCCNC(=O)c1cc2c(-c3cccc(OC)c3)nn(C)c2s1` gave CHT allo act inactive, CHT block inactive, MEKK2wt PB1 HTS 120, MEKK2 mut-MEK5 13, Mot1-301 SUMO 5 and MEKK3 PB1 HTS 101.
O=C(CN1CCN(C(=O)c2ccccc2)CC1)Nc1ncc(Br)cc1Br was read as CHT allo act inactive, CHT block inactive, MEKK2wt PB1 HTS 101, MEKK2 mut-MEK5 -1, Mot1-301 SUMO active, MEKK3 PB1 HTS 98 and Mot1 SUMO dose 0.
Screening O=C(Cc1cccs1)N1CCCC(c2nc3c(nnn3Cc3ccc(F)cc3)c(=O)[nH]2)C1 (stereo not drawn) returned CHT allo act inactive, CHT block inactive, MEKK2wt PB1 HTS 106, MEKK2 mut-MEK5 7, Mot1-301 SUMO 533*, MEKK3 PB1 HTS 102 and Mot1 SUMO dose 0.
For CCCCn1c(N)c(N(CC(C)C)C(=O)C2CC(=O)N(c3ccc(C)cc3)C2)c(=O)[nH]c1=O (stereo not drawn) the results were CHT allo act inactive, CHT block inactive and Mot1-301 SUMO 46.
`O=C(NC1CCCCCC1)c1ccc(CS(=O)Cc2ccccc2Cl)o1` (stereo not drawn) gave CHT allo act inactive, CHT block inactive, MEKK2wt PB1 HTS 101, MEKK2 mut-MEK5 2, Mot1-301 SUMO -8 and MEKK3 PB1 HTS 103.
COC(=O)[C@H](Cc1ccccc1)NC(=O)NC(C)CCc1ccccc1 (stereo partly drawn) was read as CHT allo act inactive, CHT block inactive, MEKK2wt PB1 HTS 105, MEKK2 mut-MEK5 6, Mot1-301 SUMO 871*, MEKK3 PB1 HTS 106 and Mot1 SUMO dose 0.
Screening CCc1ccc(NC(=O)NCCCN2CCCC2=O)cc1 returned CHT allo act inactive, CHT block inactive, MEKK2wt PB1 HTS 110, MEKK2 mut-MEK5 9, Mot1-301 SUMO -8 and MEKK3 PB1 HTS 106.
For CCOC(=O)N1CCC(NS(=O)(=O)c2ccc(C)c(Cl)c2)CC1 the results were CHT allo act inactive, CHT block inactive, MEKK2wt PB1 HTS 97, MEKK2 mut-MEK5 -3, Mot1-301 SUMO 559*, MEKK3 PB1 HTS 100 and Mot1 SUMO dose 0.
For CCCCCCOc1ccc(N2C(=O)CC(N3CCC(C(=O)OCC)CC3)C2=O)cc1 (stereo not drawn) the results were CHT allo act inactive, CHT block inactive, MEKK2wt PB1 HTS 103, MEKK2 mut-MEK5 3, Mot1-301 SUMO 553*, MEKK3 PB1 HTS 105 and Mot1 SUMO dose 0.
COc1cccc(CN(C)C(=O)C2CCC(=O)N(Cc3cccc(F)c3)C2)c1 (stereo not drawn) was read as CHT allo act inactive, CHT block inactive, MEKK2wt PB1 HTS 106, MEKK2 mut-MEK5 4, Mot1-301 SUMO 722*, MEKK3 PB1 HTS 103 and Mot1 SUMO dose -1.
Cc1ccc(C(C(=O)Nc2ccc3c(c2)OCO3)N(C)C(=O)Cc2c[nH]c3ccccc23)cc1 (stereo not drawn) was read as CHT allo act inactive, CHT block inactive, MEKK2wt PB1 HTS 102, MEKK2 mut-MEK5 -2, Mot1-301 SUMO 756*, MEKK3 PB1 HTS 109 and Mot1 SUMO dose 0.
Screening CCCOc1ccc(C(=O)NC2CCSc3ccccc32)cc1 (stereo not drawn) returned CHT allo act inactive, CHT block inactive, MEKK2wt PB1 HTS 104, MEKK2 mut-MEK5 6, Mot1-301 SUMO 10 and MEKK3 PB1 HTS 104.
CC(C)CCNC(=O)NC(=O)COC(=O)C1CCN(S(=O)(=O)c2ccccc2F)CC1 was read as CHT allo act inactive, CHT block inactive, MEKK2wt PB1 HTS 95, MEKK2 mut-MEK5 19, Mot1-301 SUMO -1 and MEKK3 PB1 HTS 102.
For Nc1cccc2c1C(=O)N(c1ccccc1)C2=O the results were CHT allo act inactive, CHT block inactive, MEKK2wt PB1 HTS 110, MEKK2 mut-MEK5 4, Mot1-301 SUMO 668*, MEKK3 PB1 HTS 104 and Mot1 SUMO dose 0.
Screening COC(=O)c1cccc(NC(=O)c2cccnc2)c1 returned CHT allo act inactive, CHT block inactive, MEKK2wt PB1 HTS 95, MEKK2 mut-MEK5 1, Mot1-301 SUMO active, MEKK3 PB1 HTS 95 and Mot1 SUMO dose 0.
For CC[C@@H]1C/C=C\Cc2ccccc2[C@H](C(=O)C[C@@H](O)CC(C)=O)OC1=O the results were Mot1-301 SUMO 497* and Mot1 SUMO dose -1.
COC(=O)C(NC(C)=O)(Nc1nc2ccc(S(C)(=O)=O)cc2s1)C(F)(F)F (stereo not drawn) was read as CHT allo act inactive, CHT block inactive, MEKK2wt PB1 HTS 107, MEKK2 mut-MEK5 4, Mot1-301 SUMO active, MEKK3 PB1 HTS 107 and Mot1 SUMO dose 1.
